# Reference: PubChem BioAssay (NCATS)
# “And” between values parts separate entries of the source, which are not always exact repeats. Equal values may be shown once. Results filed as inconclusive are left out. A number with no mark means an inactive call. The source made the active and inactive calls. The call rests on the fitted dose curve; in most records, active means well fitted curve in the direction sought with a large enough effect; inconclusive means small, poorly fitted or top-dose-only effect, or another doubt; inactive means no such curve, though single readings can be large; an effect the other way counts as inactive or inconclusive.
# Assays:
# [1] = biological target: Cellular tumor antigen p53 (Homo sapiens) (UniProt P04637); assay: Primary qHTS for small molecule compounds that upregulate eGFP-tagged delta133p53alpha (in N-terminal) cells. (AID 2060322); conditions: NCI-H358 eGFP-delta133p53alpha fluorescence, 24 h; activation: stronger effect = higher value; further: nearly all actives have a fitted effect of over 75% in size; further: potency means the concentration at half of the fitted maximal effect;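 on activation: cells pre-induced with doxycycline then dosed without doxycycline; 0% = DMSO vehicle and 100% = reference activator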
# Sequence of Cellular tumor antigen p53 (Homo sapiens) (P04637 whole entry, looked up): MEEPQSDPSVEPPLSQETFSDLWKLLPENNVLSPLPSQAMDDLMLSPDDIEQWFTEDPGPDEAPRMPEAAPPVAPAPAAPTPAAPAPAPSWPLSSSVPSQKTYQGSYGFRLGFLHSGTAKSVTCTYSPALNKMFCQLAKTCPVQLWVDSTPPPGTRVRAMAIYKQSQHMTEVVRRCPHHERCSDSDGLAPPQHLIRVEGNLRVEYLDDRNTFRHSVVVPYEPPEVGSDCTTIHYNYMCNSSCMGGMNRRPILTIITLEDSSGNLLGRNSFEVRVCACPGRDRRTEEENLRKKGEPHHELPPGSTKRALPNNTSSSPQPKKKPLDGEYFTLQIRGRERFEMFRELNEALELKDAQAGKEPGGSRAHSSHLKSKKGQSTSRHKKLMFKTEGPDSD
# Summary of the method: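 NCI-H358 cells pre-induced 24 h with 10 ng/ml doxycycline for eGFP-delta133p53alpha, plated dox-free and exposed 24 h at 37C to titrated compounds. Fixed, Hoechst-stained; gated GFP peak intensity by laser scanning cytometry, normalized to DMSO (0%) and 57.5 uM 5-azacytidine (100%).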
# [2] = biological target: Aldehyde dehydrogenase, mitochondrial (Homo sapiens) (UniProt P05091); assay: qHTS for Inhibitors of the Aldehyde Dehydrogenase Family (ALDH2) Primary screen (AID 2061308); conditions: ALDH2 enzyme inhibition qHTS, 1536-well; series mostly up to 56 µM;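 further: plate controls were vehicle for no effect and reference inhibitor for full effect; nearly all actives have a fitted effect of over 55% in size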
# [3] = biological target: Retinaldehyde dehydrogenase 3 (Homo sapiens) (UniProt P47895); assay: qHTS for Inhibitors of the Aldehyde Dehydrogenase Family (ALDH1A3) Primary screen (AID 2061315); conditions: ALDH inhibition qHTS; series mostly up to 56 µM;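 further: plate controls were DMSO vehicle for no effect and reference inhibitor for full effect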
# [4] = BET inhibitor-based combinations targeting novel dependencies in MECOM-rearranged (r) AML: SET-2 cell line (AID 2202231); conditions: SET-2 AML cells viability, CellTiter-Glo luminescence, 48 h; viability: stronger effect = lower value, concentration not given here; further: nearly all actives have a fitted effect of over 35% in size; further: potency means the concentration at half of the fitted maximal effect;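 on viability: plate controls were DMSO treated cells for no effect and wells without cells for full effect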
# Summary of the method: (§1)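 Here, 11-point titrations of each agent were applied to 500 seeded cells and incubated 48 hr; CellTiter-Glo signal, scaled against DMSO and empty wells, was integrated as AUC, then Z-scored within the individual line.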
# [5] = BET inhibitor-based combinations targeting novel dependencies in MECOM-rearranged (r) AML: OCI-AML3 cell line (AID 2202232); conditions: CellTiter-Glo luminescence, 48 h; Potency: OCI-AML3 viability; series mostly up to 46 µM; further: nearly all actives have a fitted effect of over 35% in size; further: potency means the concentration at half of the fitted maximal effect;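 on viability (% of control): plate controls were DMSO vehicle wells for no effect and wells without cells for full effect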
# Summary of the method: as §1
# [6] = BET inhibitor-based combinations targeting novel dependencies in MECOM-rearranged (r) AML: HNT-34 cell line (AID 2202234); conditions: HNT-34 AML viability, CellTiter-Glo luminescence, 48 h; series mostly up to 46 µM; further: nearly all actives have a fitted effect of over 35% in size; further: potency means the concentration at half of the fitted maximal effect;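 on viability (% of control): plate controls were vehicle wells for no effect and cell-free wells for full effect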
# Summary of the method: (§2)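 Normalized to DMSO and empty-well controls, the luminescence data from CellTiter-Glo after 48 hr drug exposure were fitted across 11 concentrations. Reported metrics are area under the dose-response curve and its Z-transformed form.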
# [7] = BET inhibitor-based combinations targeting novel dependencies in MECOM-rearranged (r) AML: AML-191 cell line (AID 2202236; further: nearly all actives have a fitted effect of over 35% in size; further: potency means the concentration at half of the fitted maximal effect;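 on viability (% of control): plate controls were vehicle wells for no effect and wells without cells for full effect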); conditions: AML-191 viability, CellTiter-Glo luminescence, 48 h; series mostly up to 46 µM
# Summary of the method: as §1
# [8] = BET inhibitor-based combinations targeting novel dependencies in MECOM-rearranged (r) AML: AML-194 cell line (AID 2202237; further: nearly all actives have a fitted effect of over 40% in size; further: potency means the concentration at half of the fitted maximal effect;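 on viability (% of control): plate controls were vehicle wells for no effect and wells without cells for full effect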); conditions: AML-194 (MECOM-r AML) viability, CellTiter-Glo, 48 h; series mostly up to 46 µM
# Summary of the method: as §1
# [9] = BET inhibitor-based combinations targeting novel dependencies in MECOM-rearranged (r) AML: MV-4-11 cell line (AID 2202233); conditions: MV-4-11 AML viability, CellTiter-Glo luminescence, 48 h; series mostly up to 46 µM; further: nearly all actives have a fitted effect of over 45% in size; further: potency means the concentration at half of the fitted maximal effect;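 on viability, % of control: plate controls were DMSO for no effect and blank wells for full effect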
# Summary of the method: as §2
# [10] = BET inhibitor-based combinations targeting novel dependencies in MECOM-rearranged (r) AML: UCSD-AML1 cell line (AID 2202235); conditions: UCSD-AML1 AML cells viability, CellTiter-Glo, 48 h; series mostly up to 46 µM; further: nearly all actives have a fitted effect of over 40% in size; further: potency means the concentration at half of the fitted maximal effect;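 on viability (% of control): plate controls were DMSO vehicle wells for no effect and blank wells for full effect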
# Summary of the method: as §2
smiles,measurement,setting,value
CCN1CCN(Cc2ccc(Nc3ncc(F)c(-c4cc(F)c5nc(C)n(C(C)C)c5c4)n3)nc2)CC1,Potency,[1],12 µM (active)
same,Potency,[2],inactive
same,Potency,[3],inactive
same,Potency,[4],5.9 µM (active)
same,Potency,[5],23.5 µM (active)
same,Potency,[6],5.9 µM (active)
same,Potency,[7],2.95 µM (active)
same,Potency,[8],2.09 µM (active)
COC(=O)Nc1ccc(-c2nc(N3CCOCC3)c3cnn(C4CCN(Cc5cccnc5)CC4)c3n2)cc1,activation,[1],9.82%
same,Potency,[2],inactive
same,Potency,[3],inactive
same,Potency,[4],2.63 µM (active)
same,Potency,[9],1.32 µM (active)
same,Potency,[6],1.18 µM (active)
same,Potency,[10],0.525 µM (active)
same,Potency,[7],1.86 µM (active)
CCc1cc(C(N)=O)ccc1-n1nc(C(C)C)c2c(-n3cnc(-c4cnn(C)c4)c3)ccnc21,activation,[1],4.33%
same,Potency,[2],inactive
same,Potency,[3],inactive
same,Potency,[4],2.95 µM (active)
same,Potency,[9],0.662 µM (active)
same,Potency,[6],1.32 µM (active)
same,Potency,[10],1.86 µM (active)
same,Potency,[7],1.66 µM (active)
same,Potency,[8],1.48 µM (active)
CN1C(=O)C(Cc2c[nH]c3ccccc23)NC1=S (centres undefined),activation,[1],23.7%
same,Potency,[2],inactive
same,Potency,[3],inactive
same,viability,[4],99.6%
same,Potency,[5],inactive
same,Potency,[6],inactive
same,Potency,[7],inactive
same,Potency,[8],inactive
Cn1cc(-c2[nH]c3cc(NC(=O)[C@H](N)C4CCCCC4)cc4c3c2C=NNC4=O)cn1,activation,[1],23.5%
same,Potency,[2],inactive
same,Potency,[3],inactive
same,Potency,[4],16.6 µM (active)
same,Potency,[9],0.263 µM (active)
same,Potency,[6],1.05 µM (active)
same,Potency,[10],1.05 µM (active)
C=CC(=O)Nc1cc(Nc2nccc(-c3cn(C)c4ccccc34)n2)c(OC)cc1N(C)CCN(C)C,Potency,[1],3.79 µM (active)
same,Potency,[2],inactive
same,Potency,[3],inactive
same,Potency,[4],9.34 µM (active)
same,Potency,[9],2.95 µM (active)
same,Potency,[6],5.25 µM (active)
same,Potency,[10],4.68 µM (active)
same,Potency,[7],8.33 µM (active)
same,Potency,[8],7.42 µM (active)
Cc1ccn(-c2ccc(-c3ncco3)cc2)c(=O)c1-c1ccc2nc(N)ncc2c1,activation,[1],28.6%
same,Potency,[2],inactive
same,Potency,[3],inactive
same,viability,[4],114%
same,Potency,[9],6.61 µM (active)
same,Potency,[6],0.372 µM (active)
c1ccc(-c2oc3ncnc(NC[C@@H]4CCCO4)c3c2-c2ccccc2)cc1,activation,[1],5.12% and -14.3%
same,Potency,[2],inactive
same,Potency,[3],inactive
same,viability,[4],86.5%
same,Potency,[9],inactive
same,Potency,[6],inactive
same,Potency,[10],inactive
same,Potency,[7],inactive
same,Potency,[8],inactive
O=C(c1cncc(Br)c1)N1CCC(N2CCCC2)CC1,activation,[1],-12.4% and 0.333%
same,Potency,[2],inactive
same,Potency,[3],inactive
same,viability,[4],113%
same,Potency,[5],inactive
same,Potency,[10],inactive
same,Potency,[7],inactive
same,Potency,[8],inactive
O=C(Nc1ccc(F)c(C(F)(F)F)c1)Nc1nnc(-c2ccncc2)s1,activation,[1],-20.5% and 5%
same,Potency,[2],inactive
same,Potency,[3],inactive
same,viability,[4],100%
same,Potency,[5],inactive
same,Potency,[6],inactive
same,Potency,[7],inactive
same,Potency,[8],inactive
Cc1cnc(-c2cnc(NCCNc3ccc(C#N)cn3)nc2-c2ccc(Cl)cc2Cl)[nH]1,activation,[1],9%
same,Potency,[2],inactive
same,Potency,[3],inactive
same,Potency,[4],14.8 µM (active)
same,Potency,[5],inactive
same,Potency,[10],inactive
same,Potency,[8],inactive
COc1cc(Nc2nc3ccccc3nc2NS(=O)(=O)c2ccc(NC(=O)c3ccc(C)c(OC)c3)cc2)cc(OC)c1,activation,[1],-16.4% and -17%
same,Potency,[2],inactive
same,Potency,[3],inactive
same,viability,[4],111%
same,Potency,[9],inactive
same,Potency,[6],inactive
same,Potency,[10],inactive
same,Potency,[8],inactive
Cc1c(NC(=O)c2ccc(C(C)(C)C)cc2)cccc1-c1cn(C)c(=O)c(Nc2ccc(C(=O)N3CCOCC3)cc2)n1,activation,[1],63.1% and -9.82%
same,Potency,[2],inactive
same,Potency,[3],inactive
same,Potency,[4],16.6 µM (active)
same,Potency,[5],inactive
same,Potency,[10],inactive
same,Potency,[8],inactive
Cc1cc(Nc2cc(CN3CCOCC3)c3nc(C)c(Cc4ccc(Cl)cc4F)n3n2)n[nH]1,Potency,[1],27.3 µM (active)
same,Potency,[2],inactive
same,Potency,[3],inactive
same,Potency,[4],2.63 µM (active)
same,Potency,[9],0.235 µM (active)
same,Potency,[6],2.35 µM (active)
same,Potency,[10],2.35 µM (active)
same,Potency,[7],0.742 µM (active)
same,Potency,[8],1.48 µM (active)
Cn1cc(-c2c[nH]c3ncnc(N4CCOCC4)c23)cn1,activation,[1],-7.14%
same,Potency,[2],inactive
same,Potency,[3],inactive
same,viability,[4],112%
same,Potency,[9],11.8 µM (active)
same,Potency,[10],inactive
same,Potency,[7],20.9 µM (active)
same,Potency,[8],inactive
Cc1ncc(Cl)cc1NCc1ccc(C(=O)NC(CC2CCCC2)C(=O)NC2CC2)s1 (centres undefined),activation,[1],3%
same,Potency,[2],inactive
same,Potency,[3],inactive
same,viability,[4],107%
same,Potency,[9],18.6 µM (active)
same,Potency,[10],0.833 µM (active)
same,Potency,[7],5.9 µM (active)
CN[C@@H](C)[C@H]1[C@H](O)C[C@@]2(C)[C@@H]3CC[C@H]4C(C)(C)[C@@H](NC)CC[C@@]45C[C@@]35CC[C@]12C,activation,[1],-17.2% and -1.67%
same,"activity change, negative = inhibition",[2],0.631% [at 11.2 µM]
same,"activity change, negative = inhibition",[3],0.124% [at 11.2 µM]
same,viability,[4],106%
same,"viability, % of control",[9],115% [at 8.46 µM]
same,viability (% of control),[6],103% [at 8.46 µM]
same,viability (% of control),[7],95.8% [at 8.46 µM]
same,viability (% of control),[8],117% [at 8.46 µM]
